Measurements published in PubChem BioAssay AID1570 (National Center for Advancing Translational Sciences (NCATS), 2009).
Several values for one entry are separate records, joined by “and”; a condition that tells them apart may be missing. Equal entries are not always repeated. Results filed as inconclusive are left out. A call without a number means that no potency is given here. Unmarked numbers belong to inactive results. Activity calls are given as the source filed them. Calls come from the whole dose curve; as a rule, active = well fitted inhibition curve with a large enough effect; inconclusive = small, poorly fitted or top-dose-only effect, or effect the other way; inactive = flat fitted curve, though single readings scatter.

target: Thyroid hormone receptor beta (Homo sapiens) (UniProt P10828); assay: Concentration Response Confirmation Assay for Inhibitors of the Interaction of Thyroid Hormone Receptor and Steroid Receptor Coregulator 2, Fluorescein Fluoroprobe; details: TRbeta LBD / fluorescein-SRC2 peptide, fluorescence polarization, 5 h; series mostly up to 92.2 µM
Sequence (P10828 whole entry, looked up, the tested form may be a part): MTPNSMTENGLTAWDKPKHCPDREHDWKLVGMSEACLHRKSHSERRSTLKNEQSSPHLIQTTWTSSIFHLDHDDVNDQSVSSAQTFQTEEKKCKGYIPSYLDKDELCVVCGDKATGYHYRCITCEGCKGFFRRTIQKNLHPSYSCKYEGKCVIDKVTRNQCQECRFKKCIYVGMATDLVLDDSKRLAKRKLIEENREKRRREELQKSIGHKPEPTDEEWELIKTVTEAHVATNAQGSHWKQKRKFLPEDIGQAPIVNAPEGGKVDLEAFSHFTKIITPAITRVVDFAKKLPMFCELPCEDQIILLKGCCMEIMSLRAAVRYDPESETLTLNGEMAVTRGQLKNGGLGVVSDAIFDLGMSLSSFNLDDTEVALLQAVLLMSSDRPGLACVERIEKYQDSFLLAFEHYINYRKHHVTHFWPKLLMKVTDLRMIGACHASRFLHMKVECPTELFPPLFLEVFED
Text: NIH Molecular Libraries Probe Production Network [MLPCN] NIH Chemical Genomics Center [NCGC] MLPCN Grant: DK058080 Assay Provider: R. Kip Guy, St. Jude Children's Research Hospital NCGC Assay Overview: Thyroid receptor (TR) regulates many homeostatic processes including basal metabolism, cardiovascular function, body weight, and lipid trafficking. TR modulators are potential therapeutics for obesity and hyperlipidemias but current thyroid analogs have undesirable side effects, particularly cardiac stimulation. To identify inhibitors that specifically prevent the interaction of TR with the steroid receptor coregulator 2 (SRC2), a fluorescence polarization assay was screened (Arnold et al., 2006). This assay detects interaction of the ligand-binding domain of human TRbeta with a fluorescein labeled SRC2 peptide, corresponding to a 20 amino acid region of the nuclear receptor interaction domain. Small molecule inhibitors that block the interaction of TR and SRC2 are detected by a decrease in fluorescence polarization. This assay is a confirmation assay for AID 1469. Arnold, L. A.; Estebanez-Perpina, E.; Togashi, M.; Shelat, A.; Ocasio, C. A.; McReynolds, A. C.; Nguyen, P.; Baxter, J. D.; Fletterick, R. J.; Webb, P.; Guy, R. K. A high-throughput screening method to identify small molecule inhibitors of thyroid hormone receptor coactivator binding. Sci STKE 2006, p 13.
NCGC Assay Protocol Summary: Five uL/well 0.6 uM TRbeta and 20 nM SRC2 Fluorescein in protein buffer (20mM Tris hydrochloride, 100mM NaCl, 10% glycerol, 1mM EDTA, 0.01% NP-40, 1mM DTT, 1uM T3 and 5% DMSO) was dispensed into black solid 1536-well plates (Grenier) using a solenoid-based dispenser. Following transfer of 23 nL compound or DMSO vehicle by a pin tool, the plates were centrifuged 15 s at 1000 RPM and incubated 5 hr at ambient temperature. The plates were read by an Envision (Perkin Elmer) to detect fluorescence polarization of SRC2 Fluorescein (480 nm excitation and 535 nm emission). Data were normalized to unbound (all components except TRbeta) and bound SRC2 Fluorescein controls. In this assay, we provide % activity data for each concentration as well as potencies for the active compounds. Keywords: NIH Roadmap, MLPCN, MLI, MLSMR, qHTS, NCGC, qHTS, thyroid hormone receptor, steroid receptor coactivator, fluorescence polarization

Compound	Potency	activity, negative = inhibition
CCN(C(=O)C1CCCN(c2ncnc3onc(-c4ccc(F)cc4)c23)C1)c1ccccc1 (stereo not given)	inactive	–
Nc1cccnc1Sc1cc(Cl)c(Cl)cc1Cl	inactive	–
CN(CCO)c1nc(N)c2c(N)nc3c(c2c1C#N)CC(=O)N3C1CCCC1	–	-0.749% [at 11.6 µM]
Cn1c(CCN2CCCCC2)nc2cc(NS(=O)(=O)c3ccc(Cl)cc3)ccc21	–	-6.74% [at 0.0112 µM]
CN1CCc2ccc3c4c2[C@]1(C)Cc1cccc(c1-4)OCO3	44.7 µM (active)	–
CCOc1cc(N2CCOCC2)c(OCC)cc1NC(C)C(=O)N1CCN(CC)CC1 (stereo not given)	inactive	–
C/C(=C\C(=O)c1ccccc1)Nc1ccc(O)cc1	–	-2.06% [at 11.6 µM]
COc1ccc(-c2nc(CS(=O)CC(=O)NCc3ccccn3)c(C)o2)cc1 (stereo not given)	35.5 µM (active)	–
O=C(O)/C=C/C(=O)Nc1ccc(SC(F)(F)C(F)(F)C(F)(F)F)cc1	4.47 µM (active)	–
O=C(O)/C=C/C(=O)Nc1ccc(OC(F)(F)F)cc1Br	50.1 µM (active)	–
Oc1ccc2ccccc2c1/C=N/c1nc2c(s1)CCCC2	31.6 µM (active)	–
COc1cc(NC(C)CCCN)c2ncccc2c1 (stereo not given)	inactive	–
C=CCSc1nnc2n(-c3ccccc3OC)c(=O)c3c4c(sc3n12)CCC4	inactive	–
CCN(CC)S(=O)(=O)c1cccc(N=NC2=C(O)CCCC2=O)c1	–	-3.56% [at 0.0112 µM]
Cc1cc2ccccc2n1CCNC(=O)C(C)Oc1ccccc1 (stereo not given)	inactive	–
CCCCOc1ccc(C(=O)CCN2CCCCC2)cc1	2.51 µM (active)	–
Cc1cc(C)cc(OCC(=O)NCCc2nc3ccccc3[nH]2)c1	inactive	–
N/C(Cc1cccc2ccccc12)=N\OC(=O)c1cccs1	–	-6.32% [at 5.76 µM]
Cc1nc2c3cc(F)ccc3n(Cc3ccccc3F)c2s1	inactive	–
C=CC(=O)OCCOc1ccccc1	50.1 µM (active)	–

Compound	Potency	activity, negative = inhibition
CC1(C)C(N(O)C(=O)Nc2ccc(Cl)cc2)N(c2ccc(Cl)cc2)C(=O)N1CC(=O)NN (stereo not given)	–	-8.24% [at 11.6 µM]
Cc1ccc2c(CC(=O)Nc3c(C(=O)c4ccc(F)cc4)oc4ccccc34)coc2c1C	inactive	–
CN(C(=S)Nc1cccnc1)c1ccc(O)cc1	inactive	–
Cc1ccccc1Nc1cc2ccccc2c(=O)[nH]1	10 µM (active) and 28.2 µM (active)	–
O=c1cc(C23CC4CC(CC(C4)C2)C3)[nH][nH]1	inactive	–
CC(=O)c1cccc(NC(=O)COC(=O)c2ccc(S(C)(=O)=O)c([N+](=O)[O-])c2)c1	–	-8.61% [at 11.6 µM]
CCOC(=O)c1cnc2nc(NCc3ccc(OC)c(OC)c3)[nH]n2c1=O	inactive	–
O=C(Nc1nc2ccc(Cl)cc2s1)c1ccc(N2CCCCC2)c([N+](=O)[O-])c1	inactive	–
Cc1cc(N=Cc2c(O)ccc3ccccc23)no1	–	1.5% [at 0.0112 µM]
CCOc1ccc(C2=Cc3cc(OC)c(OC)cc3C(=C(Cl)Cl)O2)cc1	inactive	–
Cc1ccc(OC(=S)Nc2ccc(O)cc2)cc1	inactive	–
Cn1cc[nH]c1=S	inactive	–
COc1ccccc1Nc1cc2ccccc2c(=O)[nH]1	35.5 µM (active)	–
Cc1ccc(-c2nc(S(=O)(=O)c3ccc(F)cc3)c(SCC(=O)NCC3CCCO3)o2)cc1 (stereo not given)	inactive	–
CS(=O)(=O)c1ccc(C(=O)OCC(=O)NC(=O)C2CCCCC2)cc1[N+](=O)[O-]	5.01 µM (active)	–
CC1(C)CC(=O)C(N=Nc2cccc(S(=O)(=O)N3CCOCC3)c2)=C(O)C1	inactive	–
Cc1cc2c(NC(=O)Nc3ccccc3)cccc2nn1	–	-4.49% [at 0.0112 µM]
CCc1ccc2c(c1)c1nc(C)sc1n2CC	inactive	–
Cc1cccc(S(=O)(=O)c2cn(Cc3ccccc3)c3cc(N4CCC(C)CC4)c(F)cc3c2=O)c1	inactive	–
Nc1cc(-c2ccncc2)c[nH]c1=O	inactive	–
